PubChem BioAssay

test system: Noggin (protein binding on small-molecule microarray); assay: small molecules binding Noggin protein – biochemical, 635/667 nm fluorescence, primary screen (AID 1095); conditions: 635 nm fluorescence, higher = more signal;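 also: score merges 667 nm feature fluorescence with signal to noise over triplicate slides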

For `O=c1cccc(CCc2ccccc2)o1`, which composite z-score is on record?
Its composite z-score is 0.491.

With `COc1ccc([Si](C)(C)[C@H]2[C@H](CCn3cc(CCO)nn3)O[C@@]3(C(=O)N(Cc4ccc(N5CCOC5=O)cc4)c4ccccc43)[C@@H]2C)cc1` as the molecule, how does the composite z-score read?
Its composite z-score is 0.42.

Which composite z-score does the source give for `C=CC[C@@H](OC(=O)Nc1ccc(OC)cc1)c1ccc(O)c2ccccc12` here?
Its composite z-score is 1.46.

For `CC(c1ccccc1)C(O)C1C=CC2C(=O)NC(=O)C2N1Nc1ccccn1` (stereo unspecified), which composite z-score is on record?
The composite z-score was 0.361.

How did the composite z-score turn out when `CC(C)CNC(=O)[C@@H]1c2ccccc2C(=O)N(Cc2cc(C(F)(F)F)cc(C(F)(F)F)c2)[C@H]1c1ccc(CO)cc1` was run?
Its composite z-score is -0.96.

With `C[C@]1(C(=O)NCc2ccccc2)c2ccccc2C(=O)N(Cc2cc(F)cc(C(F)(F)F)c2)[C@H]1c1ccc(CO)cc1` as the molecule, how does the composite z-score read?
The composite z-score was -1.67.

With `O=C1O[C@H](c2ccccc2)[C@H](c2ccccc2)N2[C@H]1[C@@H](C(=O)Nc1nc3ccccc3s1)[C@]1(C(=O)Nc3ccccc31)[C@H]2c1ccc(O)cc1` as the molecule, how does the composite z-score read?
The composite z-score was 1.24.

With `CN(C)CCCNC(=O)[C@@]1(Cc2ccccc2I)c2ccccc2C(=O)N(Cc2ccccc2C(F)(F)F)[C@H]1c1ccc(CO)cc1` as the molecule, how does the composite z-score read?
The composite z-score was -1.16.

How did the composite z-score turn out when `CCCCCN1CC=CC23O[C@@H]4C=CCOC(=O)[C@@H]4[C@H]2C(=O)N(CCCO)[C@@H]3C1=O` (stereo partly specified) was run?
The composite z-score was 0.243.

How did the composite z-score turn out when `C=C(CCCC)/C(=C/C[C@H](OC(C)=O)c1ccc(CO)o1)c1cnc2ccccc2c1` was run?
Its composite z-score is 1.12.

With `CC(C)NC(=O)[C@@]1(Cc2ccccc2I)c2ccccc2C(=O)N(Cc2ccccc2)[C@H]1c1ccc(CO)cc1` as the molecule, how does the composite z-score read?
The composite z-score was 1.04.

For `O=C1C2C=CC(C(O)c3ccc(B(O)O)cc3)N(Nc3ccccc3)C2C(=O)N1c1ccccc1` (stereo unspecified), which composite z-score is on record?
Its composite z-score is -1.11.

For `O=C1C[C@]2(c3ccc([N+](=O)[O-])cc3)C(=O)N(CC(F)(F)F)c3cc(CO)ccc3[C@H]2N1CC12CC3CC(CC(C3)C1)C2`, which composite z-score is on record?
Its composite z-score is 0.363.

Which composite z-score does the source give for `N#Cc1ccc(NN2C(C(O)c3cccs3)C=CC3C(=O)N(c4ccccc4)C(=O)C32)cc1` (stereo unspecified) here?
The composite z-score was -0.187.

Which composite z-score does the source give for `COCCOC(=O)N1C(=O)[C@@]2(c3cc(C#CCNC(N)=O)ccc31)[C@H](C(=O)N1CCc3cc(OC)c(OC)cc3C1)[C@H]1C(=O)O[C@H](c3ccccc3)[C@H](c3ccccc3)N1[C@@H]2c1ccc(OCCO)cc1` here?
Its composite z-score is 1.3.

With `CC(=O)Nc1cc(Br)ccc1C(=O)O` as the molecule, how does the composite z-score read?
Its composite z-score is 0.201.

With `C=CCOC(=O)[C@@H]1[C@H]2C(=O)O[C@H](c3ccccc3)[C@H](c3ccccc3)N2[C@H](c2ccc(OCCOC(=O)[C@@H]3C[C@@H]4C(=O)N[C@@H](Cc5ccccc5)C(=O)N4[C@@H]3c3cccc(OCCO)c3)cc2)[C@@]12C(=O)Nc1ccc(I)cc12` as the molecule, how does the composite z-score read?
The composite z-score was 1.5.

For `[N-]=[N+]=NCc1ccccc1C[C@]1(C(=O)O)N=C(c2ccc(OCCCO)cc2)O[C@H]1c1ccccc1CN=[N+]=[N-]`, which composite z-score is on record?
Its composite z-score is -0.118.

`NCCCCCNC(=O)[C@H]1C[C@H]2C(=O)NCC(=O)N2[C@H]1c1cccc(OCCO)c1` was tested. Which composite z-score did it give?
Its composite z-score is 1.33.

`COc1cc2c(cc1OC)CN(C(=O)[C@@H]1[C@H]3C(=O)O[C@H](c4ccccc4)[C@H](c4ccccc4)N3[C@H](c3ccccc3OCCO)[C@@]13C(=O)Nc1ccc(C#CCNC(N)=O)cc13)CC2` was tested. Which composite z-score did it give?
Its composite z-score is 1.09.

For `C=C(COC)C(=O)CC[C@H](OC(C)=O)c1cccc(OCCO)c1`, which composite z-score is on record?
The composite z-score was 1.03.

`CCOC(=O)C[C@H]1[C@H](OC(=O)Cc2ccc3c(c2)OCO3)[C@@H](NC(=O)C2CCCCC2)c2cc(OCCCO)ccc2N1C(=O)Cc1ccc(OC)cc1` was tested. Which composite z-score did it give?
Its composite z-score is 0.509.

Which composite z-score does the source give for `COCCOC(=O)N1C(=O)[C@@]2(c3cc(C#CCNC(N)=O)ccc31)[C@H](c1ccc(OCCO)cc1)N1[C@H](c3ccccc3)[C@H](c3ccccc3)OC(=O)[C@H]1[C@@H]2C(=O)N1CCc2cc(OC)c(OC)cc2C1` here?
Its composite z-score is 1.04.

For `COCCOC(=O)N1C(=O)[C@@]2(c3cc(C#CC4(O)CCCCCC4)ccc31)[C@H](C(=O)N1CCCCCCC1)[C@H]1C(=O)O[C@H](c3ccccc3)[C@H](c3ccccc3)N1[C@@H]2c1ccccc1OCCO`, which composite z-score is on record?
The composite z-score was 1.55.

`C=C(COC)/C(=C/C[C@H](OC(=O)c1ccncc1)c1cccc(OCCO)c1)c1cc(C(=O)OC)ccc1OC` was tested. Which composite z-score did it give?
The composite z-score was 0.604.

For `COc1c(C)cc(-c2cc3c(c(-c4ccc(Oc5ccccc5)cc4)n2)[Si](C(C)C)(C(C)C)OC3)cc1C`, which composite z-score is on record?
The composite z-score was 0.104.

`CCOC(=O)C1=CCC(c2ccc(C#N)cc2)N(S(=O)(=O)c2ccc(C)cc2)C1` (stereo unspecified) was tested. Which composite z-score did it give?
The composite z-score was -0.184.

Which composite z-score does the source give for `CCOC(=O)C1=C[C@@H](C(C)C)N(S(=O)(=O)c2ccc(C)cc2)[C@H]1c1ccc(C(C)C)cc1` here?
The composite z-score was 0.75.

For `CCOC(=O)C1=CCC(C(C)(C)C)N(S(=O)(=O)c2ccc(C)cc2)C1` (stereo unspecified), which composite z-score is on record?
Its composite z-score is 1.47.

How did the composite z-score turn out when `CCCCC=C[C@@H](NC(=O)c1ccco1)c1ccccc1` was run?
The composite z-score was 0.103.

`CC(C)(C)N1CC=CC23O[C@@H]4C=CCOC(=O)[C@@H]4[C@H]2C(=O)N(CCCCCO)[C@@H]3C1=O` (stereo partly specified) was tested. Which composite z-score did it give?
The composite z-score was -0.617.

With `O=C1C=CC(=O)[C@@H]2CC(COc3ccccc3)=C3[C@@H](CCc4ccccc4)OB(O)C[C@@H]3[C@H]12` as the molecule, how does the composite z-score read?
Its composite z-score is 0.533.

For `Cc1ccccc1C(O)C1C=CC2C(=O)N(C)C(=O)C2N1N1CCCCC1` (stereo unspecified), which composite z-score is on record?
Its composite z-score is 0.21.

How did the composite z-score turn out when `CCOC(=O)C[C@H]1[C@H](OC(=O)c2ccc(C(=O)c3ccccc3)cc2)[C@@H](NC(=O)C2CCCCC2)c2cc(OCCCO)ccc2N1C(=O)c1ccccc1` was run?
Its composite z-score is 0.45.

How did the composite z-score turn out when `Cc1ccc(S[C@]2(C(=O)NCC(C)C)CC(=O)N(Cc3ccccc3Cl)[C@@H]2c2ccc(CO)cc2)cc1` was run?
Its composite z-score is -1.98.

With `COc1cccc(C(=O)O[C@H]2CC[C@]3(C)C4=C(CCC3C2(C)C)[C@]2(C)CC[C@H]([C@H](C)CCCC(C)C)[C@@]2(C)CC4)c1` (stereo partly specified) as the molecule, how does the composite z-score read?
Its composite z-score is 0.383.
